MazEF act – activators of E. coli MazEF toxin-antitoxin RNase; P0AE70; activation, % at 20 µM; FAM/BHQ RNA-DNA oligo cleavage fluorescence, 5 h; actives 0.32% (n = 350,000); in the data active means activation above about 50%
Target sequence (P0AE70 whole entry, looked up): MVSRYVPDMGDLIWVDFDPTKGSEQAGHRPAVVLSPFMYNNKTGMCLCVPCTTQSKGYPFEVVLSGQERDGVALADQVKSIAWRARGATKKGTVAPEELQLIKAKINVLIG
Autofluor counter – compound fluorescence in toxin protease inhibitor counterscreen; compound autofluorescence counterscreen, microsphere flow cytometry; stronger effect = higher value; fluorescence intensity (test concentration not listed); actives 3.1% (n = 360,000); in the data active means fluorescence intensity above about 16000; inconclusive means no clear call, values can overlap the other calls
BoNT A protease – inhibitors of Botulinum neurotoxin A light chain protease | actives 0.17% (n = 360,000) | inhibition, % at 10 µM | multiplex microsphere protease substrate cleavage, flow cytometry
Anthrax LF inh2 – blocks Bacillus anthracis lethal factor protease | actives 0.12% (n = 360,000) | inhibition, % at 10 µM | AID 588501 | P15917 | multiplex microsphere protease cleavage assay, LF
BoNT-F LC inh – BoNT F light chain protease inhibition; Multiplex microsphere protease cleavage assay, flow cytometry; inhibition, % at 10 µM; actives 0.22% (n = 360,000); AID 588497; in the data active means inhibition above about 35%, passing the limit was not always enough; inconclusive means no clear call, values can overlap the other calls
Of the large screens only hits and unclear results are named; the others gave an inactive call. Sampled rows, rich in hits. Any-hit rate of the full collection: about 3.6%. Unless noted, no stated cut-off is given here; in the data, active means inhibition above about 30%; inconclusive means no clear call, values can overlap the other calls; inactive means below that.

O=C(O)CCc1ccc(-c2ccc(Br)cc2)o1	Autofluor counter 23745, BoNT A protease inconclusive
COc1ccc(S(=O)(=O)N2CCOCC2)cc1NC(=O)CN1C(=O)CN(C)C1=O	none
O=C(Cc1nc(-c2cnccn2)no1)NNC(=O)Nc1ccccc1	BoNT A protease inconclusive, Anthrax LF inh2 35, BoNT-F LC inh inconclusive
CCCN1C=CC(=C2C(=O)c3ccccc3C2=O)C=C1	none
Cn1c(CO)cnc1SCc1c(Cl)cccc1Cl	Autofluor counter 22193, BoNT A protease inconclusive
CCOc1ccccc1NC(=O)CC1NCCNC1=O (configuration not stated)	Autofluor counter 18163
COc1ccc2ccccc2c1C1CC(=O)N2CN(Cc3ccco3)CSC2=C1C#N (configuration not stated)	none
CC1CN(C(=O)COC(=O)/C=C/c2ccccc2)CC(C)O1 (configuration not stated)	none
Cc1cc(C(=O)N2CCN(c3ncccn3)CC2)c(C)o1	Autofluor counter 21168
O=C(Oc1ccc(N(Cc2cccs2)C2=NS(=O)(=O)c3ccccc32)cc1)c1ccccc1F	Autofluor counter 22943
CC(C)NC(=O)c1nc2ccccc2s1	Autofluor counter 19111
CCOc1cc(C)c(-c2onc(C(F)(F)F)c2-c2csc(C)n2)c(O)c1	Autofluor counter 22729
CC1(C(=O)NS(=O)(=O)c2ccc(Cl)cc2)CCN1C(=O)Cc1ccc(Cl)cc1Cl (configuration not stated)	none (no result: MazEF act)
Cc1nc2cc(-c3cccs3)[nH]n2c(=O)c1C	Autofluor counter 17502
CC(N)c1csc(NC(=O)Nc2cccc(C(F)(F)F)c2)n1 (configuration not stated)	none (no result: MazEF act)
COc1ccc(-c2coc3c(C(=O)NCC4CC4)cccc23)c(C)c1	none (no result: MazEF act)
CCOC(=O)N1CCN(C(=O)C[C@@H]2C[C@@]3(C(=O)OC)CCCCC=C3N(Cc3ccccc3)C2=O)CC1	none (no result: MazEF act)
Nc1ncnc2c1ncn2C1OCC(O)C1O (configuration not stated)	none (no result: MazEF act)
CN(CC(=O)O/N=C(\N)c1cccc([N+](=O)[O-])c1)S(=O)(=O)c1ccccc1	Autofluor counter 17118
Cc1ccc(Sc2ccc(S(=O)(=O)Nc3ccc(C(=O)O)cc3)cc2)cc1C	none
CCCCC(O)(CCN1CCOCC1)c1ccc(Cl)cc1 (configuration not stated)	Autofluor counter 21851
O=C1CSc2ccc(C(=O)N3CCN(c4ccccn4)CC3)cc2N1	Autofluor counter 25914, BoNT A protease inconclusive
CN(Cc1nc(-c2ccccn2)no1)S(=O)(=O)c1ccc(Cl)cc1	Autofluor counter 21655
O=C(NN=C(c1ccccc1)c1ccccn1)c1ccccc1	none
Cc1ccccc1C(=O)NNC(=O)CCC(=O)Nc1cccc(Cl)c1C	none
O=C(CC(C(=O)N1CCc2ccccc21)n1ccnc1)NCc1ccccc1 (configuration not stated)	Autofluor counter 18019
Cc1c(C)c2c(OCC(=O)N[C@@H](Cc3ccccc3)C(=O)O)cc3c(c2oc1=O)CCC(C)(C)O3	none
N#CCCn1cc(C(=O)Nc2cccc(C(=O)O)c2)c(-c2ccc(Cl)cc2)n1	BoNT-F LC inh inconclusive
C/C=C1\NC(=O)[C@H](C)NC(=O)[C@@H](NC(=O)[C@@H](Cc2ccc(O)cc2)NC(=O)[C@@H](NC(=O)/C(C)=C/C)C(C)C)[C@@H](C)OC(=O)[C@H](CCCCc2ccc(O)cc2)NC(=O)[C@@H](CCC(=O)OC)NC1=O	none (no result: MazEF act)
CC1(C)Cc2nc3sc4c(=O)n(CC(N)=O)cnc4c3cc2CO1	none
C=C(C)CSc1nc2sc3c(c2c(=O)n1-c1ccc(C)cc1)CCN(C)C3	none
O=C(NCc1ccco1)c1cc(-c2ccccc2)on1	none
COc1ccc(N2C(=O)CC(SCCc3nc4ccccc4[nH]3)C2=O)cc1 (configuration not stated)	Autofluor counter 19552
CCc1nc2ccc(C)cc2c(C(=O)NC2CCCCC2C)c1C (configuration not stated)	Autofluor counter 18786, BoNT A protease inconclusive
CC(C)Cn1c(SCC(=O)c2ccc(Cl)s2)nnc1-c1ccco1	Autofluor counter 22317
Cn1c(=O)c2c(nc(NCc3ccc4c(c3)OCO4)n2Cc2ccc(F)cc2)n(C)c1=O	Autofluor counter 18743
CCn1cc(Cl)c(C(=O)N2N=C3/C(=C/c4cccs4)CCCC3C2c2cccs2)n1 (configuration not stated)	Autofluor counter 23292
COc1ccc(NS(=O)(=O)c2cc(NC(=O)[C@@H](NC(=O)c3ccccc3)C(C)C)ccc2C)cc1	none
CN(C)S(=O)(=O)c1ccc(C(=O)OCC(=O)Nc2ccccc2OC(F)F)cc1	Autofluor counter 23884
CN(C)C(Cc1ccc(Cl)cc1)C(=O)c1ccccc1 (configuration not stated)	none
CCOc1cc(CNCCc2ccc(S(N)(=O)=O)cc2)ccc1OCc1ccccc1	Autofluor counter 22507
Cc1cc(NS(=O)(=O)c2c(C(=O)N3CCOCC3)c(C)n(C)c2C)ccc1Br	none
CCN(CCCn1c(SCC#N)nc2ccccc2c1=O)c1ccccc1	Autofluor counter 19328
CN(C)/C(CN1CCOCC1)=C1\N=C(c2ccccc2)OC1=O	Autofluor counter 23718
CCOc1ccccc1/C=c1\sc2ncnn2c1=O	Autofluor counter 21270, BoNT A protease inconclusive
CC(=O)c1cccc(NC(=O)c2cc(-c3ccc(F)cc3)on2)c1	Autofluor counter 19126
O=C(/C=C/c1ccccc1)c1ccccc1	none
CCc1c(C)n2nc(C)cc2[nH]c1=O	Autofluor counter 22318
COc1ccc(OC)c(CN2CCN(C(=O)CNC(=O)c3ccc(C(C)(C)C)cc3)CC2)c1	none
CCOC(=O)C(O)(c1ccc(NC(=O)NC2CCCCC2)cc1)C(F)(F)F (configuration not stated)	Autofluor counter 23646
CC1(c2nnnn2Cc2ccccc2)CCC(=O)N1Cc1ccc(F)cc1 (configuration not stated)	none (no result: MazEF act)
CC1CC(=O)N(CC(=O)NCc2ccco2)c2ccccc2S1 (configuration not stated)	Autofluor counter 23847
Cc1cccc(N=c2c([N+](=O)[O-])nn(-c3ccc(Cl)cc3)n2O)c1	none
O=C1CCCCc2sc(Br)c([N+](=O)[O-])c2N1	none
O=C(N/N=C/c1ccc([N+](=O)[O-])o1)c1ccc2c(c1)OCO2	none
CCC(=O)N(C1=C(NC)C(=O)c2ccccc2C1=O)C(C)C	none
O=C(CSc1ccc(-c2ccccn2)nn1)Nc1cccc(F)c1	none
Cc1c(C(=O)N2CCCCC2)c(S(=O)(=O)N(C)Cc2ccccc2)c(C)n1C	none
Cc1ccc2c(c1)N(Cc1ccccn1)C(=O)C(C)O2 (configuration not stated)	Autofluor counter 24586
COc1ccc(S(=O)(=O)NC2CCCCC2)cc1F	none
O=C(CC1SCCNC1=O)Nc1ccc(F)c(Cl)c1 (configuration not stated)	none
COc1ccccc1/C=C/C(=O)c1ccc(Cl)cc1	Autofluor counter 24068

Screening results deposited in PubChem BioAssay by several laboratories.
